Measured values taken from PubChem BioAssay (NCI).
The panel holds about 83,000 compounds, 20% with a hit somewhere; the sample as a whole holds those more often.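 A percent growth of 40 corresponds to 60% growth inhibition; 0 means no net growth; -100 means all cells died. Active threshold: below 10.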 Active and inactive are the calls of the source.

Columns and labels:
Experiment in all cases: NCI-60 one-dose screen, 48 h (100 = growth as untreated, 0 = no growth, -100 = all killed)
Details in all cases: 10 µM
[1] = tested on: DU-145 prostate
[2] = tested on: K-562 leukemia
[3] = tested on: MALME-3M melanoma
[4] = tested on: MDA-MB-231 breast
[5] = tested on: RXF 393 renal
[6] = tested on: SF-268 CNS
[7] = tested on: SF-295 CNS
[8] = tested on: SF-539 CNS
[9] = tested on: M14 melanoma
[10] = tested on: HCT-15 colon
[11] = tested on: HT29 colon
[12] = tested on: SNB-75 CNS
[13] = tested on: SNB-19 CNS
[14] = tested on: U251 CNS
[15] = tested on: PC-3 prostate
[16] = tested on: SK-MEL-5 melanoma
[17] = tested on: UACC-62 melanoma
[18] = tested on: LOX IMVI melanoma
[19] = tested on: SK-MEL-28 melanoma

Structure (SMILES) | growth [1] | growth [2] | growth [3] | growth [4] | growth [5] | growth [6] | growth [7] | growth [8] | growth [9] | growth [10] | growth [11] | growth [12] | growth [13] | growth [14] | growth [15] | growth [16] | growth [17] | growth [18] | growth [19]
N#Cc1c(-c2ccc(Cl)cc2)csc1NC(=O)Nc1ccc(Cl)c(C(F)(F)F)c1 | 5.84% (active) | 9.03% (active) | -26.7% (active) | 2.12% (active) | 33.7% (inactive) | 27.8% (inactive) | -27.2% (active) | 31.5% (inactive) | 8.06% (active) | 4.52% (active) | 1.62% (active) | 36.5% (inactive) | 31.6% (inactive) | 2.57% (active) | 1.89% (active) | -24.2% (active) | 16.2% (inactive) | 11.7% (inactive) | 28.4% (inactive)
O=C(CCCNC(=O)c1nc(-c2ccccc2)n(-c2ccccc2)n1)NO | 108% (inactive) | 106% (inactive) | 99.4% (inactive) | 103% (inactive) | 103% (inactive) | 105% (inactive) | 105% (inactive) | 107% (inactive) | 98% (inactive) | 104% (inactive) | 90.1% (inactive) | 107% (inactive) | 98.1% (inactive) | 94.6% (inactive) |  | 104% (inactive) | 102% (inactive) | 97.9% (inactive) | 109% (inactive)
O=C(Nc1ccc(OS(=O)(=O)c2ccccc2)cc1)C1CCCCC1 | 92.8% (inactive) | 60.6% (inactive) | 81.9% (inactive) | 73.1% (inactive) | 87.5% (inactive) | 90.2% (inactive) | 89.7% (inactive) | 80.4% (inactive) | 70.3% (inactive) | 67.7% (inactive) | 39.3% (inactive) | 95.7% (inactive) | 89.2% (inactive) | 69.6% (inactive) | 72.7% (inactive) | 77.1% (inactive) | 89.5% (inactive) | 86.2% (inactive) | 91.7% (inactive)
O=C(O)c1ccc(-n2cc(CNc3ccc(Oc4ccccc4)cc3)c(-c3ccccc3)n2)cc1 | 99.8% (inactive) | 78.3% (inactive) | 88.6% (inactive) | 92% (inactive) | 86.9% (inactive) | 90.2% (inactive) | 72.1% (inactive) | 90.6% (inactive) | 97.2% (inactive) | 72.9% (inactive) | 102% (inactive) | 81.6% (inactive) | 87.7% (inactive) | 83.3% (inactive) | 96% (inactive) | 96.8% (inactive) | 83.4% (inactive) | 90.4% (inactive) | 86.8% (inactive)
Cc1c2c[n+](C(C)C)ccc2c(C)c2c1[nH]c1ccccc12 | 36.1% (inactive) | 23.3% (inactive) | -25.6% (active) | 35.3% (inactive) | 60.3% (inactive) | 15.3% (inactive) | 2.91% (active) | 20.8% (inactive) | 30% (inactive) | 87.7% (inactive) | 21.5% (inactive) | 41% (inactive) | 4.83% (active) | 13.6% (inactive) |  | -63.4% (active) | 10.5% (inactive) | 40.7% (inactive) | 15.7% (inactive)
CCn1c(SCc2ccc(C)cc2)nnc1-c1nn(-c2ccc(Cl)cc2Cl)c(-c2ccc(Cl)cc2)c1C | 23.4% (inactive) | 8.88% (active) | 7.8% (active) | 5.05% (active) | 8.71% (active) | 22.8% (inactive) | 9.65% (active) | 19.8% (inactive) | 12.3% (inactive) | 11.6% (inactive) | 2.65% (active) | 23.3% (inactive) | 22.1% (inactive) | 14.4% (inactive) | 5.63% (active) | -92.3% (active) | 21.2% (inactive) | 7.19% (active) | 30.3% (inactive)
COc1ccc([C@H]2[C@H](C(=O)Nc3cccnc3)c3ccccc3C(=O)N2c2ccccc2)cc1 | 107% (inactive) | 99.9% (inactive) | 108% (inactive) | 95.9% (inactive) | 94.2% (inactive) | 93.9% (inactive) | 70.7% (inactive) | 114% (inactive) | 86.2% (inactive) | 78.1% (inactive) | 81.3% (inactive) | 98.9% (inactive) | 88.4% (inactive) | 74.8% (inactive) |  | 79.4% (inactive) | 92.3% (inactive) | 92.5% (inactive) | 102% (inactive)
O=C(O)c1ccc(-n2cc(CNc3ccc(Cl)cc3)c(-c3ccccc3)n2)cc1 | 95.7% (inactive) | 77.5% (inactive) | 79.9% (inactive) | 88.6% (inactive) | 98.6% (inactive) | 100% (inactive) | 80.5% (inactive) | 82.6% (inactive) | 94.3% (inactive) | 70.5% (inactive) | 102% (inactive) | 78.4% (inactive) | 94.8% (inactive) | 93.5% (inactive) | 97.2% (inactive) | 87.6% (inactive) | 67.6% (inactive) | 74.3% (inactive) | 92.8% (inactive)
